In paper PMC7862700, “An all-to-all approach to the identification of sequence-specific readers for epigenetic DNA modifications on cytosine”:

What was measured:
Experiment in all cases: DAPPL (digital affinity profiling via proximity ligation, sequencing); 10 mM Tris-HCl pH 7.5, 50 mM NaCl, 1 mM DTT, 4% glycerol, room temperature, 30 min; GST-TFs on glutathione beads, 16-mer random dsDNA library, 0.1% formaldehyde crosslink after washing; high values mean tight binding
Settings in all cases: protein: recombinant; tags: N-terminal GST; dsDNA, one strand shown
FLI1 = molecular target: T1, FLI1 (Homo sapiens, UniProt Q01543 1-452)
T1 sequence: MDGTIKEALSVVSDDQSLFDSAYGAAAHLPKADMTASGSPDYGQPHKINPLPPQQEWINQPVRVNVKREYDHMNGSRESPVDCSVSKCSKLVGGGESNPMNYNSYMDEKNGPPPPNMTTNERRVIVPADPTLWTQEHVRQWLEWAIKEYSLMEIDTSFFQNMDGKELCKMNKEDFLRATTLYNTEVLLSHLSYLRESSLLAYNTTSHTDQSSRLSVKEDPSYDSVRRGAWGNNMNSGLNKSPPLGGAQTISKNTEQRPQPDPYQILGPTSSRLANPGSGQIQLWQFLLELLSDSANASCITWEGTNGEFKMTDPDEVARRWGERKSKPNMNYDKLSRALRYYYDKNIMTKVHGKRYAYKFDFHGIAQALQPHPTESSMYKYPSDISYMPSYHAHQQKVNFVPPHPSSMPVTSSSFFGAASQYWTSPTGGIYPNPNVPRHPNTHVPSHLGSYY
Summary of the method: (§1)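 Sequencing on an Illumina NextSeq500 followed washing, crosslinking with 0.1% formaldehyde, proximity ligation (BsaI/T4 ligase, 1 h, 37 °C) and PCR amplification of pools that had been incubated for 30 min at room temperature with 200 nmole of a random double-stranded 16-mer DNA library in Tris/NaCl/DTT/glycerol buffer. Each pool held DNA-barcoded human transcription factors, expressed in yeast as GST fusions and captured on glutathione beads, plus a tag-only sample. Binding signal is a hexamer's read frequency for a factor divided by its frequency in the tag-only sample.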

ELK1 = molecular target: T2, ELK1 (Homo sapiens, UniProt P19419 1-428)
T2 sequence: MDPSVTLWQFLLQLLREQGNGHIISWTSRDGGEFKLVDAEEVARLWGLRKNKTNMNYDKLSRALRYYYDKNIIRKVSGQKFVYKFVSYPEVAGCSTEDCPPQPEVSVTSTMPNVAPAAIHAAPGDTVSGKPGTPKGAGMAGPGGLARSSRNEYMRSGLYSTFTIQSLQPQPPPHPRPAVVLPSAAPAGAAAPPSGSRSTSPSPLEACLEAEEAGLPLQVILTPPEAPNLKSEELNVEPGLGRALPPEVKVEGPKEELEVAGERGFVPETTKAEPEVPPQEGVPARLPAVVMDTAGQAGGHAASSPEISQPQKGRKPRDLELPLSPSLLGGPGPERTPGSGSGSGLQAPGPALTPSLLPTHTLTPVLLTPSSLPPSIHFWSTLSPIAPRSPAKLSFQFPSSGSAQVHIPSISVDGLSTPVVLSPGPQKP
Summary of the method: as §1

GABPA = molecular target: T3, GABPA (Homo sapiens, UniProt Q06546 1-454)
T3 sequence: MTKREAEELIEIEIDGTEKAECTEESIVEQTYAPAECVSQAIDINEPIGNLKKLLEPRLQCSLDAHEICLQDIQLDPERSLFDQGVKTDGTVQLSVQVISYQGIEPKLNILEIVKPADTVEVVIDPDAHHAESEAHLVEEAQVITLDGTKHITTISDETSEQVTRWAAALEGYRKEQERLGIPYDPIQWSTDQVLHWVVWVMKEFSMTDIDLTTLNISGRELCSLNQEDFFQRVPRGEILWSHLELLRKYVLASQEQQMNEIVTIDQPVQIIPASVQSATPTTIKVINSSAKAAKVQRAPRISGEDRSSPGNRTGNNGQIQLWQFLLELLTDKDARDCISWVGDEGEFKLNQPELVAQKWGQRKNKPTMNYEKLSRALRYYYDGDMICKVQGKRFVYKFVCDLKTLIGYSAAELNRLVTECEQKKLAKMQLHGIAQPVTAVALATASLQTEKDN
Summary of the method: as §1

ERG = molecular target: T4, ERG (Homo sapiens, UniProt P11308 1-479)
T4 sequence: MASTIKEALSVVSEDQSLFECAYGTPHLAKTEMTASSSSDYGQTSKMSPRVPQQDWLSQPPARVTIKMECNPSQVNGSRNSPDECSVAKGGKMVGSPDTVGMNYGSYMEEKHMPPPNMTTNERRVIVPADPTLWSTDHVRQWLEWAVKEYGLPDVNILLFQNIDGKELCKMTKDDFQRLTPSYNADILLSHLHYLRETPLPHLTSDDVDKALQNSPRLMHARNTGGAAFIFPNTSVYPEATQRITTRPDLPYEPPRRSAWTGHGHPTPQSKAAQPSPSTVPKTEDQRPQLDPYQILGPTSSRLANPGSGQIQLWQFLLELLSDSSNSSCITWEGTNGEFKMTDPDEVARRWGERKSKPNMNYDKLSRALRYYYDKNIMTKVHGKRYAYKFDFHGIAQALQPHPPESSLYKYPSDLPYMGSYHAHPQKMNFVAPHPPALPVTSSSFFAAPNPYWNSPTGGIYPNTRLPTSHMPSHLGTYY
Summary of the method: as §1

ELF1 = ELF1 (Homo sapiens, UniProt P32519 1-619)
Chain of ELF1 (P32519 whole entry): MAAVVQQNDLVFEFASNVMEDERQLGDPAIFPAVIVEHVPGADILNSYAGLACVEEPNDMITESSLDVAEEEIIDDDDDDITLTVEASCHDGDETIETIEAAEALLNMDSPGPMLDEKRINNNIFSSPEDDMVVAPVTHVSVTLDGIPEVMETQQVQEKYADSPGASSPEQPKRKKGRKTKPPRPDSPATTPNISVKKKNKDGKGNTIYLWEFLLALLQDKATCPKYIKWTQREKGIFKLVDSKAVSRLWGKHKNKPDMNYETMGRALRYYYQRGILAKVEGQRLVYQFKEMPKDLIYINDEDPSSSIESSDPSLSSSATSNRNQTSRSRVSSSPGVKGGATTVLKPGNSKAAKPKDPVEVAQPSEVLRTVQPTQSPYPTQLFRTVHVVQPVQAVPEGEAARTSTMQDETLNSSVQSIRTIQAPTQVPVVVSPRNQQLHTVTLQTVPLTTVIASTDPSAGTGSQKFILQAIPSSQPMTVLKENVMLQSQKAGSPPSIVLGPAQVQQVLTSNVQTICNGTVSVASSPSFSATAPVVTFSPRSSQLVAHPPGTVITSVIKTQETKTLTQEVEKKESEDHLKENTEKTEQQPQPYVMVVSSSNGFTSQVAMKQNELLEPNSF
Summary of the method: as §1

EHF = molecular target: T5, EHF (Homo sapiens, UniProt Q9NZC4 1-300)
T5 sequence: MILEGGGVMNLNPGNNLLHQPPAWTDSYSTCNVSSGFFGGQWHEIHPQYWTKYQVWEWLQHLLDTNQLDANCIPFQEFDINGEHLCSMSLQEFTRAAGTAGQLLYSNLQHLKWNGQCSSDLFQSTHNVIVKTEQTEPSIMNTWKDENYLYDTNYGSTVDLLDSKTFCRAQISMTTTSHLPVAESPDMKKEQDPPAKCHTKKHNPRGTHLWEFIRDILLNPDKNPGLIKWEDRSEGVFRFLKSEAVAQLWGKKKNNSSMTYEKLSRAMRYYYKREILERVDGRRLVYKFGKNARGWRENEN
Summary of the method: as §1

SPI1 = SPI1 (Homo sapiens, UniProt P17947 1-270)
Summary of the method: as §1

SPIB = SPIB (Homo sapiens, UniProt Q01892 1-262)
Chain of SPIB (Q01892 whole entry): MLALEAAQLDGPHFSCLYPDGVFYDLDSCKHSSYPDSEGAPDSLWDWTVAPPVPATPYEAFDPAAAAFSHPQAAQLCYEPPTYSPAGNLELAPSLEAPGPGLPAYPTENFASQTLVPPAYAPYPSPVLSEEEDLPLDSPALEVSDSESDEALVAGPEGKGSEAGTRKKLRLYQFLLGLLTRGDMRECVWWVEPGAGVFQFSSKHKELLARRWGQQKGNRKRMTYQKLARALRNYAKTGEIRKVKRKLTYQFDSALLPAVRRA
Summary of the method: as §1

ELK3 = molecular target: T6, ELK3 (Homo sapiens, UniProt P41970 1-407)
T6 sequence: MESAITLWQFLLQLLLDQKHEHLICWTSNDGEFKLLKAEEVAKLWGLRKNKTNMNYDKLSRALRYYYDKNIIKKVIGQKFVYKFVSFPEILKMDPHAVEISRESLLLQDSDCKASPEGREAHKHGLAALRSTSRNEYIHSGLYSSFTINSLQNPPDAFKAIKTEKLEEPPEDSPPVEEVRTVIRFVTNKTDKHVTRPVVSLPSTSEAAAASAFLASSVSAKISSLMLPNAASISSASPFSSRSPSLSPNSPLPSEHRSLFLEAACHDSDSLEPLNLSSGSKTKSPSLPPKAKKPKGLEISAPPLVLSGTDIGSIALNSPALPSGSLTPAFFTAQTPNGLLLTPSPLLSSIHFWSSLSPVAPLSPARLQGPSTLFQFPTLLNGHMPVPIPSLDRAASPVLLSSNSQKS
Summary of the method: as §1

Sequence	binding signal (FLI1)	binding signal (ELK1)	binding signal (GABPA)	binding signal (ERG)	binding signal (ELF1)	binding signal (EHF)	binding signal (SPI1)	binding signal (SPIB)	binding signal (ELK3)
TTTTGG	1.35 fold enrichment (6-mer frequency, TF over GST control)	1.42 fold enrichment (6-mer frequency, TF over GST control)	1.47 fold enrichment (6-mer frequency, TF over GST control)	1.26 fold enrichment (6-mer frequency, TF over GST control)	1.36 fold enrichment (6-mer frequency, TF over GST control)	1.37 fold enrichment (6-mer frequency, TF over GST control)	1.5 fold enrichment (6-mer frequency, TF over GST control)	1.63 fold enrichment (6-mer frequency, TF over GST control)	1.31 fold enrichment (6-mer frequency, TF over GST control)
TTATAC	1.55 fold enrichment (6-mer frequency, TF over GST control)	1.42 fold enrichment (6-mer frequency, TF over GST control)	1.39 fold enrichment (6-mer frequency, TF over GST control)	1.35 fold enrichment (6-mer frequency, TF over GST control)	1.4 fold enrichment (6-mer frequency, TF over GST control)	1.42 fold enrichment (6-mer frequency, TF over GST control)	1.3 fold enrichment (6-mer frequency, TF over GST control)	1.43 fold enrichment (6-mer frequency, TF over GST control)	1.35 fold enrichment (6-mer frequency, TF over GST control)
TTGTCT	1.29 fold enrichment (6-mer frequency, TF over GST control)	1.23 fold enrichment (6-mer frequency, TF over GST control)	1.33 fold enrichment (6-mer frequency, TF over GST control)	1.15 fold enrichment (6-mer frequency, TF over GST control)	1.27 fold enrichment (6-mer frequency, TF over GST control)	1.18 fold enrichment (6-mer frequency, TF over GST control)	1.19 fold enrichment (6-mer frequency, TF over GST control)	1.15 fold enrichment (6-mer frequency, TF over GST control)	1.31 fold enrichment (6-mer frequency, TF over GST control)
GCTCCG	1.37 fold enrichment (6-mer frequency, TF over GST control)	1.4 fold enrichment (6-mer frequency, TF over GST control)	1.35 fold enrichment (6-mer frequency, TF over GST control)	1.36 fold enrichment (6-mer frequency, TF over GST control)	1.32 fold enrichment (6-mer frequency, TF over GST control)	1.45 fold enrichment (6-mer frequency, TF over GST control)	1.25 fold enrichment (6-mer frequency, TF over GST control)	1.19 fold enrichment (6-mer frequency, TF over GST control)	1.44 fold enrichment (6-mer frequency, TF over GST control)
TTATGT	1.3 fold enrichment (6-mer frequency, TF over GST control)	1.3 fold enrichment (6-mer frequency, TF over GST control)	1.27 fold enrichment (6-mer frequency, TF over GST control)	1.31 fold enrichment (6-mer frequency, TF over GST control)	1.24 fold enrichment (6-mer frequency, TF over GST control)	1.28 fold enrichment (6-mer frequency, TF over GST control)	1.31 fold enrichment (6-mer frequency, TF over GST control)	1.32 fold enrichment (6-mer frequency, TF over GST control)	1.22 fold enrichment (6-mer frequency, TF over GST control)
GATCTC	1.43 fold enrichment (6-mer frequency, TF over GST control)	1.19 fold enrichment (6-mer frequency, TF over GST control)	1.16 fold enrichment (6-mer frequency, TF over GST control)	1.2 fold enrichment (6-mer frequency, TF over GST control)	1.27 fold enrichment (6-mer frequency, TF over GST control)	1.42 fold enrichment (6-mer frequency, TF over GST control)	1.28 fold enrichment (6-mer frequency, TF over GST control)	1.25 fold enrichment (6-mer frequency, TF over GST control)	1.23 fold enrichment (6-mer frequency, TF over GST control)
CTCGTC	1.49 fold enrichment (6-mer frequency, TF over GST control)	1.27 fold enrichment (6-mer frequency, TF over GST control)	1.51 fold enrichment (6-mer frequency, TF over GST control)	1.37 fold enrichment (6-mer frequency, TF over GST control)	1.36 fold enrichment (6-mer frequency, TF over GST control)	1.36 fold enrichment (6-mer frequency, TF over GST control)	1.34 fold enrichment (6-mer frequency, TF over GST control)	1.39 fold enrichment (6-mer frequency, TF over GST control)	1.46 fold enrichment (6-mer frequency, TF over GST control)
